Source: article PMC12864922, “TDP-43 directly inhibits mRNA accumulation in neurites through modulation of mRNA stability”
Whole data set: some 9,900 sequences, median “r (bound/input frequency ratio)” near 0.7, cut for the highest 2% near 6.5. Shown is part of a subset that was picked to be rich in the highest values.

B1: ENSMUSG00000058297.15|Spock2|161:165;169:182;191:202;216:222;231:240;246:260 (ssRNA)
RNA: GGGAGUUCUACAGUCCGACGAUCGCUUCGAUAUCCGCAUGCUAAGGCUACAUCUGGUAGAUAGCCCUCGACGGCCUCGGCAGGCCAGGGUGCCGACGGCCAGAAAGACAGGCCAGAAGAGACCUGGACAACAGCAGGCAACUUAGCAAAUGGAUCCGGAAGUCAGUGCGGAGGACCCUGGCUCCAGUGGGGGAGGACUGGGGACACACGCUACACACAUACACACAUAUGAGAACACACACAUACAUGUGAGAUGUGACACACACAUGUGAGAACACACAUACUGAGAACACACACACACACACUCUUGCGGUCGCACUAGUGUGGAAUUCUCGGGUGUCAAGG
B2: ENSMUSG00000058297.11|Spock2 (ssRNA)
RNA: GGGAGUUCUACAGUCCGACGAUCGCUUCGAUAUCCGCAUGCUAUGAGGCGGGUGAGGCAGAUGAUGGAGGCUACAUCUGGUAGAUAGCCCUCGACGGCCUCGGCAGGCCAGGGUGCCGACGGCCAGAAAGACAGGCCAGAAGAGACCUGGACAACAGCAGGCAACUUAGCAAAUGGAUCCGGAAGUCAGUGCGGAGGACCCUGGCUCCAGUGGGGGAGGACUGGGGAGUGUGGCUUGUGUGUAUGUGUGAUAUGAGAUGUGUGUGUAUGAUGUGAGAUGUGAGUGUGUGAUGUGAGAUGUGUGCUCUUGCGGUCGCACUAGUGUGGAAUUCUCGGGUGUCAAGG
B3: ENSMUSG00000058297.15|Spock2 (ssRNA)
RNA: GGGAGUUCUACAGUCCGACGAUCGCUUCGAUAUCCGCAUGCUAAGGCUACAUCUGGUAGAUAGCCCUCGACGGCCUCGGCAGGCCAGGGUGCCGACGGCCAGAAAGACAGGCCAGAAGAGACCUGGACAACAGCAGGCAACUUAGCAAAUGGAUCCGGAAGUCAGUGCGGAGGACCCUGGCUCCAGUGGGGGAGGACUGGGGAGUGUGGCUUGUGUGUAUGUGUGAUAUGAGAUGUGUGUGUAUGAUGUGAGAUGUGAGUGUGUGAUGUGAGAUGUGUGUAUGUGAGAUGUGUGUGUGUGUGUCUCUUGCGGUCGCACUAGUGUGGAAUUCUCGGGUGUCAAGG
B4: ENSMUSG00000058297.14|Spock2 (ssRNA)
RNA: GGGAGUUCUACAGUCCGACGAUCGCUUCGAUAUCCGCAUGCUAUGAUGGAGGCUACAUCUGGUAGAUAGCCCUCGACGGCCUCGGCAGGCCAGGGUGCCGACGGCCAGAAAGACAGGCCAGAAGAGACCUGGACAACAGCAGGCAACUUAGCAAAUGGAUCCGGAAGUCAGUGCGGAGGACCCUGGCUCCAGUGGGGGAGGACUGGGGAGUGUGGCUUGUGUGUAUGUGUGAUAUGAGAUGUGUGUGUAUGAUGUGAGAUGUGAGUGUGUGAUGUGAGAUGUGUGUAUGUGAGAUGUGUGUGUCUCUUGCGGUCGCACUAGUGUGGAAUUCUCGGGUGUCAAGG
B5: ENSMUSG00000058297.16|Spock2|155:159;163:176;185:196;210:216;225:234;240:260 (ssRNA)
RNA: GGGAGUUCUACAGUCCGACGAUCGCUUCGAUAUCCGCAUGCUACAUCUGGUAGAUAGCCCUCGACGGCCUCGGCAGGCCAGGGUGCCGACGGCCAGAAAGACAGGCCAGAAGAGACCUGGACAACAGCAGGCAACUUAGCAAAUGGAUCCGGAAGUCAGUGCGGAGGACCCUGGCUCCAGUGGGGGAGGACUGGGGACACACGCUACACACAUACACACAUAUGAGAACACACACAUACAUGUGAGAUGUGACACACACAUGUGAGAACACACAUACUGAGAACACACACACACACACACACACUCUUGCGGUCGCACUAGUGUGGAAUUCUCGGGUGUCAAGG
B6: ENSMUSG00000058297.14|Spock2|167:171;175:188;197:208;222:228;237:246;252:260 (ssRNA)
RNA: GGGAGUUCUACAGUCCGACGAUCGCUUCGAUAUCCGCAUGCUAUGAUGGAGGCUACAUCUGGUAGAUAGCCCUCGACGGCCUCGGCAGGCCAGGGUGCCGACGGCCAGAAAGACAGGCCAGAAGAGACCUGGACAACAGCAGGCAACUUAGCAAAUGGAUCCGGAAGUCAGUGCGGAGGACCCUGGCUCCAGUGGGGGAGGACUGGGGACACACGCUACACACAUACACACAUAUGAGAACACACACAUACAUGUGAGAUGUGACACACACAUGUGAGAACACACAUACUGAGAACACACACACUCUUGCGGUCGCACUAGUGUGGAAUUCUCGGGUGUCAAGG
B7: ENSMUSG00000058297.16|Spock2 (ssRNA)
RNA: GGGAGUUCUACAGUCCGACGAUCGCUUCGAUAUCCGCAUGCUACAUCUGGUAGAUAGCCCUCGACGGCCUCGGCAGGCCAGGGUGCCGACGGCCAGAAAGACAGGCCAGAAGAGACCUGGACAACAGCAGGCAACUUAGCAAAUGGAUCCGGAAGUCAGUGCGGAGGACCCUGGCUCCAGUGGGGGAGGACUGGGGAGUGUGGCUUGUGUGUAUGUGUGAUAUGAGAUGUGUGUGUAUGAUGUGAGAUGUGAGUGUGUGAUGUGAGAUGUGUGUAUGUGAGAUGUGUGUGUGUGUGUGUGUGUCUCUUGCGGUCGCACUAGUGUGGAAUUCUCGGGUGUCAAGG
B8: ENSMUSG00000058297.3|Spock2|233:237;241:254 (ssRNA)
RNA: GGGAGUUCUACAGUCCGACGAUCGCUUCGAUAUCCGCAUGCUAAGAAAAGGAGACAGAAGAGGCAGGGGAGGAGGCCGAGGAGGAGGAGGGUGAGGCGGGUGAGGCAGAUGAUGGAGGCUACAUCUGGUAGAUAGCCCUCGACGGCCUCGGCAGGCCAGGGUGCCGACGGCCAGAAAGACAGGCCAGAAGAGACCUGGACAACAGCAGGCAACUUAGCAAAUGGAUCCGGAAGUCAGUGCGGAGGACCCUGGCUCCAGUGGGGGAGGACUGGGGACACACGCUACACACAUACACACAUAUGACUCUUGCGGUCGCACUAGUGUGGAAUUCUCGGGUGUCAAGG
B9: ENSMUSG00000058297.2|Spock2|239:243;247:260 (ssRNA)
RNA: GGGAGUUCUACAGUCCGACGAUCGCUUCGAUAUCCGCAUGCUAUGAGGAAGAAAAGGAGACAGAAGAGGCAGGGGAGGAGGCCGAGGAGGAGGAGGGUGAGGCGGGUGAGGCAGAUGAUGGAGGCUACAUCUGGUAGAUAGCCCUCGACGGCCUCGGCAGGCCAGGGUGCCGACGGCCAGAAAGACAGGCCAGAAGAGACCUGGACAACAGCAGGCAACUUAGCAAAUGGAUCCGGAAGUCAGUGCGGAGGACCCUGGCUCCAGUGGGGGAGGACUGGGGACACACGCUACACACAUACACACCUCUUGCGGUCGCACUAGUGUGGAAUUCUCGGGUGUCAAGG

Each binder was assayed against TDP-43 (Homo sapiens, UniProt Q13148 1-414) (assay: RNA Bind-n-Seq with designed 260-mer pool; 25 mM Tris-HCl, 150 mM KCl, 3 mM MgCl2, BSA (printed 500 mg/mL), 20 units/mL SUPERase IN; pH not stated; 500 nM RNA pool, 1 h, 4 C; TDP-43 5, 50, 500 nM; high values mean tight binding). Details: protein: recombinant; tags: SBP (GST cleaved off with PreScission; pGEX-GST-SBP).
Procedure, shortened: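 The incubation lasted 1 h at 4 °C and used 500 nM of an in vitro-transcribed 260-nt 3′ UTR oligo pool with recombinant SBP-tagged TDP-43 at 5, 50 or 500 nM immobilized on streptavidin beads. It took place in 25 mM Tris-HCl, 150 mM KCl, 3 mM MgCl2, BSA and SUPERase IN. Bound RNA was washed, eluted with biotin, converted to cDNA, PCR-amplified and sequenced to give R, each oligo's normalized abundance in the bound sample divided by that in input. Two independent protein batches provided the duplicates.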

TDP-43, sequence (Q13148 whole entry): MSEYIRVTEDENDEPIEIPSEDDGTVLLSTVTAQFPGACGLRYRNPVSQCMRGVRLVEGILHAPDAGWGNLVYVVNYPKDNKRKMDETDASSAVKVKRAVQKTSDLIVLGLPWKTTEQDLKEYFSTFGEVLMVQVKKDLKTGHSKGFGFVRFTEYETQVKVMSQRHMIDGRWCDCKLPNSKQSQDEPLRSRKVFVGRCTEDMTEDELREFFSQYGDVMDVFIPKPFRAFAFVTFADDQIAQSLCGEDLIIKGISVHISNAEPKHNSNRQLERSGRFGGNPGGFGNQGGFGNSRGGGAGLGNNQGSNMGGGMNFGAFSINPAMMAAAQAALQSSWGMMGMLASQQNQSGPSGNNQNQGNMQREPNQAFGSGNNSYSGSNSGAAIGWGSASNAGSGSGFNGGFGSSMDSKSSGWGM

Binder | binding signal
B1 | 2.53 R (bound/input frequency ratio)
B2 | 8.12 R (bound/input frequency ratio)
B3 | 7.97 R (bound/input frequency ratio)
B4 | 8.13 R (bound/input frequency ratio)
B5 | 2.54 R (bound/input frequency ratio)
B6 | 1.95 R (bound/input frequency ratio)
B7 | 7.85 R (bound/input frequency ratio)
B8 | 2.67 R (bound/input frequency ratio)
B9 | 2.26 R (bound/input frequency ratio)
